Measured values taken from ChEMBL document CHEMBL1961873, “Compounds: GSK PKIS; Assays: Nanosyn kinase panel” (2012).

Tests used:
[1] = molecular target: Tyrosine-protein kinase Fyn (Homo sapiens) (UniProt P06241); settings: at 1 µM
[2] = molecular target: Tyrosine-protein kinase HCK (Homo sapiens) (UniProt P08631); settings: at 0.1 µM
[3] = molecular target: Tyrosine-protein kinase HCK (Homo sapiens) (UniProt P08631); settings: at 1 µM
[4] = molecular target: Insulin-like growth factor 1 receptor (Homo sapiens) (UniProt P08069); settings: at 0.1 µM
[5] = molecular target: Insulin-like growth factor 1 receptor (Homo sapiens) (UniProt P08069); settings: at 1 µM
[6] = molecular target: Insulin receptor (Homo sapiens) (UniProt P06213); settings: at 0.1 µM
[7] = molecular target: Insulin receptor (Homo sapiens) (UniProt P06213); settings: at 1 µM
[8] = molecular target: Insulin receptor-related protein (Homo sapiens) (UniProt P14616); settings: at 0.1 µM
[9] = molecular target: Insulin receptor-related protein (Homo sapiens) (UniProt P14616); settings: at 1 µM
[10] = molecular target: T1, Tyrosine-protein kinase ITK/TSK (Homo sapiens) (UniProt Q08881); settings: at 0.1 µM
T1 sequence (whole entry): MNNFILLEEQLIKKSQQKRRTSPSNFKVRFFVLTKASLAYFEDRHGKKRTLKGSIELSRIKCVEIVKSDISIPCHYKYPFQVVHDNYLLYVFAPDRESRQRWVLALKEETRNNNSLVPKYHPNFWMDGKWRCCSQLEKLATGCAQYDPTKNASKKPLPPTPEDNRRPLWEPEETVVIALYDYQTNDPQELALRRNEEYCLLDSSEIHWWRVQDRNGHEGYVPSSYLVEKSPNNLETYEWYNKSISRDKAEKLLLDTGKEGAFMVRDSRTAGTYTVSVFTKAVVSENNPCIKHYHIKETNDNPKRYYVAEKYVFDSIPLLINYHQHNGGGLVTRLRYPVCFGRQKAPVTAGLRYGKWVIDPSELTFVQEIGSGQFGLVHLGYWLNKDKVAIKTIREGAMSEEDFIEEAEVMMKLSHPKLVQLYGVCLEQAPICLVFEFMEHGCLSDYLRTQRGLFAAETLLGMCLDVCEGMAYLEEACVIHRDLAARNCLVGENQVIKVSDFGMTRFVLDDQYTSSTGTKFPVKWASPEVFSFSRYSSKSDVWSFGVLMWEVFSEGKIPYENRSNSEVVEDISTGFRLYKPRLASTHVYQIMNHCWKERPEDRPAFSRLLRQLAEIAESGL

[11] = molecular target: T1, Tyrosine-protein kinase ITK/TSK (Homo sapiens); settings: at 1 µM
[12] = molecular target: Tyrosine-protein kinase JAK1 (Homo sapiens) (UniProt P23458); settings: at 0.1 µM
[13] = molecular target: Tyrosine-protein kinase JAK1 (Homo sapiens) (UniProt P23458); settings: at 1 µM
[14] = molecular target: Tyrosine-protein kinase JAK2 (Homo sapiens) (UniProt O60674); settings: at 0.1 µM
[15] = molecular target: Tyrosine-protein kinase JAK2 (Homo sapiens) (UniProt O60674); settings: at 1 µM
[16] = molecular target: T2, Tyrosine-protein kinase JAK3 (Homo sapiens) (UniProt P52333); settings: at 0.1 µM
T2 sequence (whole entry): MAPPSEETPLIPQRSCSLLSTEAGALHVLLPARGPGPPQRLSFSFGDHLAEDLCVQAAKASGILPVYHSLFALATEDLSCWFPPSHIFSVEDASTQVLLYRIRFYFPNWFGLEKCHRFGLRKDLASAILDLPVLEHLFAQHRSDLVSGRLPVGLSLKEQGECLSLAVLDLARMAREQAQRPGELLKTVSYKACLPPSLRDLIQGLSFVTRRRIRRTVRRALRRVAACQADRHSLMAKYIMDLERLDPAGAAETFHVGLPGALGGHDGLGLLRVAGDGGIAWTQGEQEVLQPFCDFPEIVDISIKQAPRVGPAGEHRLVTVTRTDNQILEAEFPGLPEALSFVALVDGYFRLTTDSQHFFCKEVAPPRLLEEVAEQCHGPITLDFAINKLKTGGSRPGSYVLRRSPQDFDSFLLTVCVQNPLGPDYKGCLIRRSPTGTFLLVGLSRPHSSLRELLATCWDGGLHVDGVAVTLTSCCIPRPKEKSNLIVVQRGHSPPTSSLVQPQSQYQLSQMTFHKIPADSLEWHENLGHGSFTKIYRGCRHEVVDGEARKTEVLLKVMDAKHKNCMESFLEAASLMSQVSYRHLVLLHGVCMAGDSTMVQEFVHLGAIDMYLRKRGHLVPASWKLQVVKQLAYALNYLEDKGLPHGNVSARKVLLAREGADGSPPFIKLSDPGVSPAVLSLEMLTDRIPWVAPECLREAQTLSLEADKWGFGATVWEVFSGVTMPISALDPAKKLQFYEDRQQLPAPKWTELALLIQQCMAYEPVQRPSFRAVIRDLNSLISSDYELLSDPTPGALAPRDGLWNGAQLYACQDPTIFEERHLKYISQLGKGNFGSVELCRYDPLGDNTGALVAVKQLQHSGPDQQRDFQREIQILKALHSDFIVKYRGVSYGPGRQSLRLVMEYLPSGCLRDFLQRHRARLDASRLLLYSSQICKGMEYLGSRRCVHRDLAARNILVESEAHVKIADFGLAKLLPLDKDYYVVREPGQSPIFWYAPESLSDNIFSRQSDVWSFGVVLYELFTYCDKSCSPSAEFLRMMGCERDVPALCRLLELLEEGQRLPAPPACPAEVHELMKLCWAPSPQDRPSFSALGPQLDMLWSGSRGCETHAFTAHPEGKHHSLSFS

[17] = molecular target: T2, Tyrosine-protein kinase JAK3 (Homo sapiens); settings: at 1 µM
[18] = molecular target: Vascular endothelial growth factor receptor 2 (Homo sapiens) (UniProt P35968); settings: at 0.1 µM
[19] = molecular target: Vascular endothelial growth factor receptor 2 (Homo sapiens) (UniProt P35968); settings: at 1 µM
[20] = molecular target: Mast/stem cell growth factor receptor Kit (Homo sapiens) (UniProt P10721); settings: at 0.1 µM;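 further: values are mean inhibition of KIT, from the GSK PKIS dataset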
Sequence of Mast/stem cell growth factor receptor Kit (Homo sapiens) (P10721 whole entry): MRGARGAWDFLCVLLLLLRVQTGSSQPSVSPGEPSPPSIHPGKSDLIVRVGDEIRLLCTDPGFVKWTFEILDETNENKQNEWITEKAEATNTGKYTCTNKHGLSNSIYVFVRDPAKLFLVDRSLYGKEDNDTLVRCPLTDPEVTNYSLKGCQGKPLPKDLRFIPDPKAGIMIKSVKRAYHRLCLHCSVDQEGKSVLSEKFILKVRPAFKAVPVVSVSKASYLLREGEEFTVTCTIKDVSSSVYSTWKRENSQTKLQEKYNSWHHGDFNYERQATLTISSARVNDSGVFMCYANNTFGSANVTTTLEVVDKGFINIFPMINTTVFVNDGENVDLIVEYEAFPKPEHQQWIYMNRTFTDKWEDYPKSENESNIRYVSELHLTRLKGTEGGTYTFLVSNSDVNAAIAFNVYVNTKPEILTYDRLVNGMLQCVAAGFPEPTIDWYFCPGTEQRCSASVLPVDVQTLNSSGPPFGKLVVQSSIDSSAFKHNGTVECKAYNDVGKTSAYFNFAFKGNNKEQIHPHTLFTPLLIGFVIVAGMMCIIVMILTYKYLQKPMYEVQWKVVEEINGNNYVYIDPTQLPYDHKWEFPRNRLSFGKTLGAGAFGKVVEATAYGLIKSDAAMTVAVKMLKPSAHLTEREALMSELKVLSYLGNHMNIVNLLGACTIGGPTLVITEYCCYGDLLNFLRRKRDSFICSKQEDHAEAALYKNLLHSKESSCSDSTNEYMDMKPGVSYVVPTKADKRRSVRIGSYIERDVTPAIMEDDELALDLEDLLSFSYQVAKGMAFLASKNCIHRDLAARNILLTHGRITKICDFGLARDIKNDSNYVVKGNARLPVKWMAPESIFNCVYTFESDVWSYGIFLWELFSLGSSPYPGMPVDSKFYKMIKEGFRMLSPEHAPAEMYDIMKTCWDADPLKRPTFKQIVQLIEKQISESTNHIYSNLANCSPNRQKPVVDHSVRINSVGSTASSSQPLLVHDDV

Sequence of Tyrosine-protein kinase Fyn (Homo sapiens) (P06241 2-537 limits assumed): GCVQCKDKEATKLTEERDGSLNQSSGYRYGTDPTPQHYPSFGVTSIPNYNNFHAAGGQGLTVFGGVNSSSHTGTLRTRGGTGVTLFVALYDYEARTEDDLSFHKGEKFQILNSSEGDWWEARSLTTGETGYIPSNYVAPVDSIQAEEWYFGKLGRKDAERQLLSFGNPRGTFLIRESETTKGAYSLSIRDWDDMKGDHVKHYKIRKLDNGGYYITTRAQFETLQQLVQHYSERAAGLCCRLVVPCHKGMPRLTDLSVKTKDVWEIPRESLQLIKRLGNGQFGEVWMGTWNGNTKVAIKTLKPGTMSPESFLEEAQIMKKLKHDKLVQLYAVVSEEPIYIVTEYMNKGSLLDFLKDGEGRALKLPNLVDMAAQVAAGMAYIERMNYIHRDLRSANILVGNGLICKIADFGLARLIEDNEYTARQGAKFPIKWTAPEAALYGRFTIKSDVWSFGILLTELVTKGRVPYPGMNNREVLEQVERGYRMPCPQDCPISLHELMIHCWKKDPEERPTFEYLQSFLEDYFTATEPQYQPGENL
Sequence of Tyrosine-protein kinase JAK2 (Homo sapiens) (O60674 whole entry): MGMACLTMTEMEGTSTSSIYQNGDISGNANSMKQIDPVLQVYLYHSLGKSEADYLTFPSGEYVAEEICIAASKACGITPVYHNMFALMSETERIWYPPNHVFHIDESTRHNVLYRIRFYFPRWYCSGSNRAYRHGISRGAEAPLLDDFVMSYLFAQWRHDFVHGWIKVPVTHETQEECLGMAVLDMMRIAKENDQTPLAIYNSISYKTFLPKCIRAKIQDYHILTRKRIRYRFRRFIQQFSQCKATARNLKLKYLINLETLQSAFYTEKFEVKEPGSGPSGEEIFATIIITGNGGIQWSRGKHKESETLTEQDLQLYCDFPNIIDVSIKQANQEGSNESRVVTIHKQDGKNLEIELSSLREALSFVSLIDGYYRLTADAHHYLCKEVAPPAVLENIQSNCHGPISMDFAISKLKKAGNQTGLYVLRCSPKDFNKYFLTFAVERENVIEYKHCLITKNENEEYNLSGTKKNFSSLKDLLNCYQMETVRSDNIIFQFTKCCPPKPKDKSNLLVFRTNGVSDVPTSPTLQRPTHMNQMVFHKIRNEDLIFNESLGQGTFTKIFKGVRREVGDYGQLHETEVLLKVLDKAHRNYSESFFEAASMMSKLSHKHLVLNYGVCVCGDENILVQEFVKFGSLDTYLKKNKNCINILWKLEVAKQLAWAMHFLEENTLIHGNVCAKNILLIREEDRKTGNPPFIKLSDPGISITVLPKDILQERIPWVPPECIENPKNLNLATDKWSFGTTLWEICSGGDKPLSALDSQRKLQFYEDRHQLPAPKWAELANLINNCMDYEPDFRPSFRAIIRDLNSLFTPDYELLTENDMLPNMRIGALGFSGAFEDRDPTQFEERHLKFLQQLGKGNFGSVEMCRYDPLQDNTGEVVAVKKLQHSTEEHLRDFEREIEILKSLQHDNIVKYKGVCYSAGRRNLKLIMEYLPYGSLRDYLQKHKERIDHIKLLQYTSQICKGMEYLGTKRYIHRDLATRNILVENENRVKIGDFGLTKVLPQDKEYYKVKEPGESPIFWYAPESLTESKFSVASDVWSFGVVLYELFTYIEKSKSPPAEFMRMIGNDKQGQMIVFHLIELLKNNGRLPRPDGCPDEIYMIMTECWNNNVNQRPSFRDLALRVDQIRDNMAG
Sequence of Tyrosine-protein kinase JAK1 (Homo sapiens) (P23458 whole entry): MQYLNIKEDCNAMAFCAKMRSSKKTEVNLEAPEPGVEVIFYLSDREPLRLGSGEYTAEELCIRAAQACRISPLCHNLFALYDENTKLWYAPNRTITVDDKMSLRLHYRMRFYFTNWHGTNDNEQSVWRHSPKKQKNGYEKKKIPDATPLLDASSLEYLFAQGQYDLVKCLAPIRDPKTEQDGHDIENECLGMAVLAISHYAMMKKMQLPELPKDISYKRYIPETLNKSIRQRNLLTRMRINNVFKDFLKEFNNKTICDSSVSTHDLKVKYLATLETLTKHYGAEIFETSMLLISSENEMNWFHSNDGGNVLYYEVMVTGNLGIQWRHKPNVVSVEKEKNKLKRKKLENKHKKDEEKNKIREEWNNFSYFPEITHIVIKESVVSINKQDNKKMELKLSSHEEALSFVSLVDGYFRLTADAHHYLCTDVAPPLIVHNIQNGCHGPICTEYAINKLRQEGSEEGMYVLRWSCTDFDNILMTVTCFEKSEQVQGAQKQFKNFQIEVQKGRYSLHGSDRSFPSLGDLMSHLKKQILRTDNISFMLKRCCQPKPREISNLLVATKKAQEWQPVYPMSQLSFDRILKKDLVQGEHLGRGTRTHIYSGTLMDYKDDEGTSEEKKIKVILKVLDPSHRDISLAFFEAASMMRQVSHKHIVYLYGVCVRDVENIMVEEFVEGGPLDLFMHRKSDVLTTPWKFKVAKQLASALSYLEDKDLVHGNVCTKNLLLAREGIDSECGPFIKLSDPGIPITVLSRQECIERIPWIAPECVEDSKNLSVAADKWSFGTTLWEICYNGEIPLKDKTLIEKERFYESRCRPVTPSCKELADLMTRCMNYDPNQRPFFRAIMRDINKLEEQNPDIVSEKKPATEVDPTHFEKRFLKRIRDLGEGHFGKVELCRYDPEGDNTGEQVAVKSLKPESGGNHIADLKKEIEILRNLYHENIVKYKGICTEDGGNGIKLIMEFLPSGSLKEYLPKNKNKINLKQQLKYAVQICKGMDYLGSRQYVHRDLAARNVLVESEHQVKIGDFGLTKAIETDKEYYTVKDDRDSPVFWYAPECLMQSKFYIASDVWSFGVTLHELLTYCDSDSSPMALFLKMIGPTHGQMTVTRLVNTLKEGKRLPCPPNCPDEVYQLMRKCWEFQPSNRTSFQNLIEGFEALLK
Sequence of Insulin receptor-related protein (Homo sapiens) (P14616 27-742 limits assumed): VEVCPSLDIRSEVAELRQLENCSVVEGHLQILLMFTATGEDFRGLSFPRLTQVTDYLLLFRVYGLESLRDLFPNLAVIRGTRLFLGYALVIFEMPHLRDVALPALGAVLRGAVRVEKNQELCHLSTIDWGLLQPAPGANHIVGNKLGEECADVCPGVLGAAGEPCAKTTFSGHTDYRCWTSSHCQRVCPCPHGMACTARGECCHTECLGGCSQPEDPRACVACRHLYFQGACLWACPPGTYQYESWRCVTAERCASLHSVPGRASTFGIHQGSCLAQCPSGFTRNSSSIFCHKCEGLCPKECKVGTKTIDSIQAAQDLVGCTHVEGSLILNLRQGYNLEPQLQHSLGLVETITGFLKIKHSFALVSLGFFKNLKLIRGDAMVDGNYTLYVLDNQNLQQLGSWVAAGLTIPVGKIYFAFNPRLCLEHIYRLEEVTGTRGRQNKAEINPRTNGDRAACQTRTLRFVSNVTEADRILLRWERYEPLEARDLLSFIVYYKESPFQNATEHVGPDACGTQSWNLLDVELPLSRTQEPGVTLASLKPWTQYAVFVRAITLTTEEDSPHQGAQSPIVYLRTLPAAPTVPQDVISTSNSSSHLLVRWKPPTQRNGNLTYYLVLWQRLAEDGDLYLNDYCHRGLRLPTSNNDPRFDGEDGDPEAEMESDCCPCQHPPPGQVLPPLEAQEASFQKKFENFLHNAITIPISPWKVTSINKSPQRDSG
Sequence of Insulin receptor-related protein (Homo sapiens) (P14616 747-1297 limits assumed): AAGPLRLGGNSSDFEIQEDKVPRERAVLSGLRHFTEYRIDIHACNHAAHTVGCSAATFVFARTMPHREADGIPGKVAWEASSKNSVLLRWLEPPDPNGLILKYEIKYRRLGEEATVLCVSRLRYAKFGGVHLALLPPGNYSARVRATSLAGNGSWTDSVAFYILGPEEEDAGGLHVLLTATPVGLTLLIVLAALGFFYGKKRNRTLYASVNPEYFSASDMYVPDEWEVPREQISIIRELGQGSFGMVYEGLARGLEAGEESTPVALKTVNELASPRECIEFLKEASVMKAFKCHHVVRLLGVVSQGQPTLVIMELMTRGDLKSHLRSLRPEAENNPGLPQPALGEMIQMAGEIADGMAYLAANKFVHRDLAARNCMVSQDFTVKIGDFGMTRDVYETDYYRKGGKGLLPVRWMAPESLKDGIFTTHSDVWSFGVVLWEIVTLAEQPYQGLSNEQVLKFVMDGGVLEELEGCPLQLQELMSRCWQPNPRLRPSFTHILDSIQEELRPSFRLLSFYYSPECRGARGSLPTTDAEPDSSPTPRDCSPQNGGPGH

| SMILES | inhibition [1] [%] | inhibition [2] [%] | inhibition [3] [%] | inhibition [4] [%] | inhibition [5] [%] | inhibition [6] [%] | inhibition [7] [%] | inhibition [8] [%] | inhibition [9] [%] | inhibition [10] [%] | inhibition [11] [%] | inhibition [12] [%] | inhibition [13] [%] | inhibition [14] [%] | inhibition [15] [%] | inhibition [16] [%] | inhibition [17] [%] | inhibition [18] [%] | inhibition [19] [%] | inhibition [20] [%] |
| --- | --- | --- | --- | --- | --- | --- | --- | --- | --- | --- | --- | --- | --- | --- | --- | --- | --- | --- | --- | --- |
| CCn1c(-c2nonc2N)nc2cncc(C(=O)N3CC[C@H](N)C3)c21 | 2.85 | 6.43 | 9.69 | 4.59 | 6 | 4.27 | 6.06 | 0.81 | 1.96 | 0.55 | 1.18 | -1.1 | 22.4 | 0.61 | 1.25 | -0.95 | -0.29 | 7.05 | 15.8 | 5.39 |
| COc1cc2ncn(-c3cc(OCc4ccccc4Cl)c(C(N)=O)s3)c2cc1OC | 23.5 | 4.09 | 27.1 | 2.22 | 2.52 | 4.5 | 7.12 | -1.76 | 0.06 | 0.4 | 3.19 | 0.17 | 5.86 | 0.18 | 0.34 | 0.35 | 4.86 | 12.2 | 53.9 | 0.54 |
| O=C1NC(=O)C(c2cccc(Cl)c2)=C1Nc1ccc(O)c(Cl)c1 | 2.24 | 1.14 | 3.34 | -1.68 | 2.43 | 4.11 | 6.7 | 1.1 | 0.03 | 0.25 | 1.28 | 2.54 | 7.81 | 0.65 | 2.24 | 3.49 | 51.4 | 3.41 | 20.1 | -3.91 |
| O=C1NC(=O)C(c2ccccc2Cl)=C1Nc1cccc(O)c1 | 2.43 | 3.62 | 5.29 | 3.77 | 2.85 | 0.88 | 4.12 | 7.16 | 2.14 | 1.12 | 2.08 | 3.43 | 0.51 | 2.97 | 4.56 | 0.39 | 21.8 | 4.45 | 6.91 | 0.48 |
| CCCN1CCC=C(c2ccc(Nc3nc(Nc4ccccc4C(N)=O)c4cc[nH]c4n3)c(C)c2)C1 | 7.24 | 7.82 | 16.3 | 97.6 | 99.2 | 84 | 90.1 | 23.2 | 70.8 | 1.99 | 7.61 | 2.14 | 3.46 | 2.19 | 2.74 | -1.04 | 0.49 | 0.98 | 17.7 | 4.24 |
| Cc1nn(C)c2cc(N(C)c3ccnc(Nc4cccc(S(N)(=O)=O)c4)n3)ccc12 | 28.7 | 12.8 | 50.2 | 1.89 | 7.04 | 8.17 | 3.38 | 0.14 | 0.9 | 1.53 | 8.33 | 12.3 | 54.9 | 7.43 | 59.5 | -0.24 | 27.3 | 45.4 | 68.5 | 47 |
| CS(=O)(=O)CCNCc1ccc(-c2ccc3ncnc(Nc4ccc(OCc5ccccc5)c(Cl)c4)c3c2)o1 | 9.03 | 1.16 | 5.85 | 5.19 | -0.77 | 1.79 | 1.45 | -1.48 | -1.47 | -0.01 | 1.43 | -0.15 | 1.78 | -0.29 | 1.05 | 0.91 | 2.44 | 6.23 | 14.2 | 2.73 |
| COc1ccccc1Nc1ncc(-c2ccccc2)o1 | 8.38 | 9.81 | 13.3 | -0.7 | 1.64 | 1.17 | 3.48 | 3.09 | 3.73 | 0.73 | 3.07 | 4.14 | 5.2 | 0.56 | -0.51 | -3.6 | -1.96 | 10.6 | 19.2 | 78.2 |
| O=C1Nc2ccc(C(=O)c3ccco3)cc2C1=Cc1cc(Cl)c(O)c(Cl)c1 | 20.7 | 5.82 | 17.4 | 4.15 | 4.7 | 5.71 | 3.98 | 1.08 | 2.14 | 1.31 | 3.21 | 5.2 | 7.05 | 2.07 | 6 | 12.7 | 66.9 | 6.41 | 18.7 | 16.6 |
| Cc1cc(O)cc(C)c1/C=C/c1cncc(-c2nn[nH]n2)c1 | 52.3 | 20.6 | 74.9 | -3.59 | -2.05 | 7.59 | 8.18 | 2.98 | 2.21 | -2.15 | -1.93 | 1.7 | 4.82 | 1.66 | 2.27 | -4.63 | -3.88 | 4.58 | 10.2 | 11.9 |
| CS(=O)(=O)CCN(CC#N)Cc1ccc(-c2ccc3ncnc(Nc4ccc(OCc5cccc(F)c5)c(Cl)c4)c3c2)o1 | -3.53 | 2.47 | 3.04 |  | -4.22 | 4.4 | 2.93 | -0.19 | 0.84 | -2.61 | -3.44 | 0.62 | 1.2 | 1.36 | 1.26 | -5.68 | -5.16 | 4.09 | 7.7 | -0.23 |
| O=C(Nc1n[nH]c2nc(-c3ccco3)c(Br)cc12)C1CC1 | 1.8 | 5.5 | 9.03 | 2.77 | 3.89 | 3.98 |  | 2.25 | 1.49 | 3.8 | 23.7 | 2.41 | -1.14 | 1.5 | 1.59 | -1.04 | 1.18 | 5.71 | 15.5 | 6.02 |
| Fc1cccc(COc2ccc(Nc3ncnc4cc(-c5ccc[nH]5)sc34)cc2Cl)c1 | 4.86 | 3.68 | 9.04 | -6.59 | -4.84 | 5.37 | 6 | -0.19 | 0.95 | -2.3 | -1.9 | 2.84 | 13.6 | 1.26 | 3.62 | -3.97 | -1.5 | 6.01 | 11.8 | 2.16 |
